# Laboratory results from publication PMC4336329 (PLoS ONE, 2015).
# In all, about 310,000 compounds went through this assay and about 14,000 (4.5%) showed an effect of 50% or more. Effects have a minus sign here. What follows is part of a selection rich in strong results, with near analogues and random picks from the rest.
# Target: human ether-à-go-go-related gene (hERG) potassium channel (human, UniProt Q12809)
# Test: primary screen, population patch clamp on CHO cells stably expressing hERG; higher = less effect of the substance
# 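Also: peak tail current of the secondary pulse compared with the same well before compound.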
# human ether-à-go-go-related gene (hERG) potassium channel, sequence (Q12809 whole entry, looked up): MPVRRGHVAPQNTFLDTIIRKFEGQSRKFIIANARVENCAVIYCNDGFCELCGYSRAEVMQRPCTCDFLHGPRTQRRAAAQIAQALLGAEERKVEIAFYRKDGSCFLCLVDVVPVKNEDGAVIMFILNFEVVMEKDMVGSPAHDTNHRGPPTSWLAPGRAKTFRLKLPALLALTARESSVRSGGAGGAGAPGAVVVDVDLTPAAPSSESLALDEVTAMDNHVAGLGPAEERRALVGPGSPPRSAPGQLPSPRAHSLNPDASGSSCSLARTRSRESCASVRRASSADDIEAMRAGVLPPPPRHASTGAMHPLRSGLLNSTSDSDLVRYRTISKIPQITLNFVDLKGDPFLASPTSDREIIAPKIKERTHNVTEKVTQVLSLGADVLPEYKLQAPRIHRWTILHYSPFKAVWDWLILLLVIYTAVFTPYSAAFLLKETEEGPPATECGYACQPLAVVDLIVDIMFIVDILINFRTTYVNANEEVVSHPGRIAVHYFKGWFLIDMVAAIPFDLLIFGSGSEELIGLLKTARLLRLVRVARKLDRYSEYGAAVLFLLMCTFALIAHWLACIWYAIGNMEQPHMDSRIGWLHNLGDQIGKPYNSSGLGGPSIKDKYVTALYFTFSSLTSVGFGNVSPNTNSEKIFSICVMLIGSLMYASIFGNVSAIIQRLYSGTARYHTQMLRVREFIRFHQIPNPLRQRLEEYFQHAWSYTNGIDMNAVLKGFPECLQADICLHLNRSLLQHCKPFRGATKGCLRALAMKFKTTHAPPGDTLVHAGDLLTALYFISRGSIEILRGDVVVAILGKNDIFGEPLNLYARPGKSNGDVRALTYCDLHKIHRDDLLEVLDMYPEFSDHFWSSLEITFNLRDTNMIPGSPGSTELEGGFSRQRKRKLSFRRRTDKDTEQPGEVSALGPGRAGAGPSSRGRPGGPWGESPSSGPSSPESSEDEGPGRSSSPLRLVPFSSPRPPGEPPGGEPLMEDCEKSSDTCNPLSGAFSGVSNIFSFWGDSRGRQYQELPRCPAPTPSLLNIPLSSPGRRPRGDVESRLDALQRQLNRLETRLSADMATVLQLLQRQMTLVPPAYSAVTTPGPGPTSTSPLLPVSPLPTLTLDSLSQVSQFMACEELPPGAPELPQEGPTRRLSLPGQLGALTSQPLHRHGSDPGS
row,Compound,"hERG current change (%, negative = inhibition) at 10uM [%]"
1,CC(C)C(=O)NNC(=O)c1c(O)c2ccccc2[nH]c1=O,10.3
2,COc1ccc(-c2csc(NC(C)=O)n2)cc1OC,5.13
3,Cc1nn(CCc2nn[nH]n2)c2nc(-c3ccccc3)cc(C(F)(F)F)c12,19.3
4,CCOc1ccc(NC(=O)CN2CCN(CC(=O)Nc3ccc(F)cc3)CC2)cc1,-77.2
5,COC(=O)c1[nH]c2cc(OC)ccc2c1NC(=O)CCN1CCN(c2cccc(C)c2C)CC1,-16.4
6,Cc1cccc(C)c1NC(=O)N1CCC(C(=O)c2ccc(F)cc2)CC1,-22.6
7,CN1CC(C(=O)c2ccc(Cl)cc2)C(c2ccc(N(C)C)cc2)C1 (stereo not shown),-57.9
8,COc1cccc(NC(=O)CSc2ccc(-c3ccco3)nn2)c1,-48.1
9,CCCCOc1ccc(C(=O)N(CC)CC(=O)NCc2cccs2)cc1,-19.1
10,Cc1cccc(NC(=S)Nc2c(C)n(C)n(-c3ccccc3)c2=O)c1C,-2.23
11,CC(/C=N/NC(=O)c1ccncc1)=C\c1ccccc1,9.78
12,Cc1ccc(CN2CCN(Cc3cn(C)nc3-c3ccccc3)CC2CCO)o1 (stereo not shown),1.84
13,OCCNCCCOc1cc(Cl)ccc1Cl,-14.4
14,CC(C)C[C@@H](CO)N1CCN(CC(C)C)CCC1=O,4.64
15,O=C(NCCc1ccccc1)c1ccc(Cl)c([N+](=O)[O-])c1,-27.2
16,CCN1CCN(c2cc(C)c3cc(NC(=O)c4ccncc4)ccc3n2)CC1,-21.4
17,CN(CC(O)COCc1cccs1)C1CCCCC1 (stereo not shown),-12.1
18,CC(C(=O)O)N1C(=O)c2cccc3cccc1c23 (stereo not shown),1.97
19,Cc1ccc(C(=O)N2CCCCC2)cc1S(=O)(=O)N1CCOCC1,22
20,Clc1ccc(OCCCNCc2ccccc2)c2ccccc12.O=C(O)C(=O)O,-1.92

row,Compound,"hERG current change (%, negative = inhibition) at 10uM [%]"
1,O=C(CN1CCC(Cc2ccccc2)CC1)N1CCc2ccccc2C1,-69.3
2,CCc1c(O)nc(SCC(=O)Nc2nc3ccccc3s2)n(-c2ccc(C)cc2)c1=O,-17.8
3,Cc1ccccc1COC(=O)c1cc([N+](=O)[O-])ccc1N1CCOCC1,-18.8
4,C=CCc1ccc(OCC(O)CN2CCc3ccccc3C2)c(OC)c1.Cl (stereo not shown),-68.8
5,CC1CCCCN1CCNC(=O)c1ccc2c(=O)n(CCc3ccccc3)c(=O)[nH]c2c1 (stereo not shown),-38.7
6,CCC(C)NC(=O)C1CCCN(C(=O)NC2CCCCC2)C1 (stereo not shown),13.8
7,Cc1ccn2c(C(=O)N/N=C\c3cccs3)c(C)nc2c1,-7.56
8,O=C(c1cc(Cl)ccc1Cl)N1CCOCC1,8
9,Cn1c(CN2CCCCC2)nc2cc(NS(=O)(=O)c3ccc(Cl)cc3)ccc21,-62.5
10,Cc1ccc(NC(=O)C(=S)NCc2ccco2)cc1,7.1
11,Cc1cccc(OCCCCCNCCO)c1,3.93
12,O=C(CCl)Nc1cccc(S(=O)(=O)NC2=NCCC2)c1,-0.632
13,Cl.OCCNc1nc(Nc2ccc(Cl)c(Cl)c2)nc2ccccc12,14.5
14,N=c1c(C(=O)NCCc2ccccc2)cc2c(=O)n3ccccc3nc2n1CCCN1CCOCC1,-76.2
15,CC(=O)Nc1ccc(Oc2cc(C#N)c(C#N)cc2N2CCOCC2)cc1,-16.9
16,O=C(c1cc(COc2c(F)cccc2F)on1)N1CCCCCC1,4.46
17,COc1ccc(-c2noc(COc3ccc(Cl)c(C)c3)n2)cc1,2.81
18,O=C(Nc1ccccc1)N1CCc2ccccc21,-21.2
19,COc1ccc(Cl)cc1-n1c(C)cc(C=O)c1C,4.29
20,CCC(NC(=O)CNC(=O)CNC(=O)c1ccc(Cl)cc1Cl)c1ccc(C)cc1 (stereo not shown),22.2

row,Compound,"hERG current change (%, negative = inhibition) at 10uM [%]"
1,Cn1c(SCC(=O)c2ccccc2)nnc1-c1ccc(O)cc1,-11.2
2,OC(CN1CCN(Cc2ccccc2)CC1)c1ccc(Br)cc1 (stereo not shown),-67.9
3,CCC1CCCCN1S(=O)(=O)c1ccc2[nH]c(=O)ccc2c1 (stereo not shown),-60.1
4,Cc1ccc(NC(=O)CSCC(=O)NCc2ccco2)cc1,-0.0131
5,COc1ccc(OC)c2[nH]c(=O)c(CCNS(=O)(=O)c3ccc(F)cc3)cc12,1.59
6,CCOC(=O)c1c(C)[nH]c(C(=O)COC(=O)c2ccccn2)c1C,-17
7,NC(=O)C1CCN(C(=O)CSc2nc3ccccc3[nH]2)CC1,4.06
8,CN(C)CCCNC(=O)/C(=C\c1ccc(-c2ccc(Br)cc2)o1)NC(=O)c1ccccc1,-75.1
9,Fc1ccc(N2CCN(c3cnc4ccccc4n3)CC2)cc1,6.24
10,Cl.O=C(c1coc2ccc(O)c(CN3CCOCC3)c12)C1CC1,12.3
11,Cc1ccc(N2C(=O)CC(=O)NC2=O)cc1,-16.9
12,CC1CCCC(N2CCN(C(=O)c3ccc([N+](=O)[O-])cc3)CC2)C1.O=C(O)C(=O)O (stereo not shown),-71.9
13,CCCNS(=O)(=O)c1ccc(CCC(=O)N2CCN(c3ccc(F)cc3)CC2)cc1,-43.7
14,CCCNC(=S)Nc1ccc(Cl)cc1C,1.16
15,COC(=O)c1ccc2c(c1)S(=O)(=O)NC(=NCCCN1CCOCC1)S2.Cl,-1
16,COc1ccc(S(=O)(=O)N2CCC(C(=O)N3CCN(C)CC3)CC2)cc1OC,17.3
17,Cc1cc(C)cc(OCC(=O)OCC(=O)N2CCc3ccccc32)c1,14.5
18,O=C(Nc1ccc(N2CCOCC2)c(Cl)c1)c1ccc(Br)o1,-31.9
